Assay results taken from PubChem BioAssay (Tox21).
Where “and” joins values, the source holds several entries; their conditions need not be identical. Identical values can stand only once. Inconclusive results are not listed. Some compounds were tested as several samples or in several runs, with calls that do not always agree. Calls of active or inactive are those of the source. Unless noted, the call rests on the fitted dose curve; in most records, active means well fitted curve in the direction sought with a large enough effect in the repeat runs; inconclusive means weak or mixed curves; inactive means no such curve, though single readings can be large; an effect the other way counts as inactive or inconclusive.

Tests used:
[1] = qHTS assay to identify small molecule antagonists of the retinoid acid receptor (RAR) signaling pathway - cell viability counter screen (AID 1159551); further: nearly all actives have a fitted effect of over 35% in size; further: potency means the concentration at half of the fitted maximal effect
Procedure, shortened: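 C3RL4 RARE-luciferase line; cpds + retinol 1 uM final, 6 h, 37 C/5% CO2; CellTiter-Glo ATP luminescence, 30 min RT.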

[2] = qHTS assay to identify small molecule antagonists of the retinoic acid receptor (RAR) signaling pathway (AID 1159552; further: nearly all actives have a fitted effect of over 50% in size; further: potency means the concentration at half of the fitted maximal effect)
Procedure, shortened: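 Test chemicals and DMSO controls were pin-transferred onto C3RL4 cells a day after seeding; retinol (1 uM final) followed at once. Luminescent reporter output was quantified after 6 hr of co-incubation and 30 min with detection reagent.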

[3] = qHTS assay to identify small molecule agonists of the retinoic acid receptor (RAR) signaling pathway (AID 1159553); further: potency means the concentration at half of the fitted maximal effect
Procedure, shortened: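 RARE-luc C3RL4 cells; overnight attachment 37 C/5% CO2; compound (DMSO) 6 hr; luciferase reagent, 30 min RT; luminescence read-out.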

[4] = qHTS assay to identify small molecule antagonists of the estrogen related receptor (ERR) signaling pathway from Tox21 library - cell viability counter screen (AID 1224834); further: nearly all actives have a fitted effect of over 30% in size; further: potency means the concentration at half of the fitted maximal effect
Procedure, shortened: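 Multiplexed viability counter screen in ERR cells: 17.5 h compound exposure at 37 C, CellTiter-Fluor added, 30 min at 37 C/5% CO2, fluorescence read.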

[5] = biological target: Luciferin 4-monooxygenase (Photinus pyralis) (UniProt P08659); assay: qHTS assay to identify small molecule inhibitors of firefly luciferase (AID 1224835); further: nearly all actives have a fitted effect of over 25% in size; further: potency means the concentration at half of the fitted maximal effect
Luciferin 4-monooxygenase (Photinus pyralis), sequence (P08659 whole entry, looked up): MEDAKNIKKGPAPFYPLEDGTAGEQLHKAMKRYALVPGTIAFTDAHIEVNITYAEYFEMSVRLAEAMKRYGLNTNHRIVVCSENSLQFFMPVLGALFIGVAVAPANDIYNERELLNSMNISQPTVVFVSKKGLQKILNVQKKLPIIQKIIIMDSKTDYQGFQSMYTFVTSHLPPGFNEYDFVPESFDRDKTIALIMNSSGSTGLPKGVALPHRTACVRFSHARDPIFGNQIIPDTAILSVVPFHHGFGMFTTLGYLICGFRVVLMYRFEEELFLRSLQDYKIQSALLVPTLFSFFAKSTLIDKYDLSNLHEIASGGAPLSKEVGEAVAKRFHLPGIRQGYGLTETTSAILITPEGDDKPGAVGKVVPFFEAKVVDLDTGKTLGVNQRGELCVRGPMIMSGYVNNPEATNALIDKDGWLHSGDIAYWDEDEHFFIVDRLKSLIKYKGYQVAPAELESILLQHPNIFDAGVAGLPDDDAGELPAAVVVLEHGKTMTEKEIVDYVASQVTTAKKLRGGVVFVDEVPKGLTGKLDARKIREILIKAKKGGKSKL
Procedure, shortened: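 Inhibition of purified Photinus luciferase is measured by luminescence. Substrate levels (D-luciferin, ATP) sit at their KM values. Each compound is tested in a concentration series.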

[6] = qHTS assay to identify small molecule agonists of the constitutive androstane receptor (CAR) signaling pathway - cell viability counter screen (AID 1224836); further: nearly all actives have a fitted effect of over 45% in size; further: potency means the concentration at half of the fitted maximal effect
Procedure, shortened: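 23 h treatment, 37 C, 5% CO2. Cell line: HepG2 stably expressing hCAR with a CYP2B6-2.2kb construct. Co-treatment: PK11195, 0.75 uM final. Read-out: CellTiter-Fluor fluorescence intensity.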

[7] = biological target: Nuclear receptor subfamily 1 group I member 3 (Homo sapiens) (UniProt Q14994); assay: qHTS assay to identify small molecule antagonists of the constitutive androstane receptor (CAR) signaling pathway (AID 1224838);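 further: HepG2 cells stably expressing hCAR with CYP2B6 luciferase reporter stimulated by CITCO; nearly all actives have a fitted effect of over 40% in size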; further: potency means the concentration at half of the fitted maximal effect
Nuclear receptor subfamily 1 group I member 3 (Homo sapiens), sequence (Q14994 whole entry, looked up): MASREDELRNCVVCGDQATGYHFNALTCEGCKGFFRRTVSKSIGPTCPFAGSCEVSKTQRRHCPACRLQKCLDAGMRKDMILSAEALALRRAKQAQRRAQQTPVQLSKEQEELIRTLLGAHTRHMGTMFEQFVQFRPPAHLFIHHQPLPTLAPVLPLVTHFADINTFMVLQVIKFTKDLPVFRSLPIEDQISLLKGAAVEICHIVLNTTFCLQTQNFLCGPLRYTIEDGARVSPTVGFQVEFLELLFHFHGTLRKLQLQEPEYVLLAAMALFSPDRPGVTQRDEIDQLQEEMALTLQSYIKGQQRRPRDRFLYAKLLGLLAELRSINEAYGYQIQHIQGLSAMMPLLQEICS
Procedure, shortened: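 Read-out: ONE-Glo luciferase luminescence after 30 min at room temperature. HepG2-CYP2B6-hCAR double-stable cells, compounds in 15-point titration plus 50 nM CITCO final, 24 h at 37 C/5% CO2.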

[8] = biological target: Nuclear receptor subfamily 1 group I member 3 (Homo sapiens) (UniProt Q14994); assay: qHTS assay to identify small molecule agonists of the constitutive androstane receptor (CAR) signaling pathway (AID 1224839); further: nearly all actives have a fitted effect of over 15% in size; further: potency means the concentration at half of the fitted maximal effect
Procedure, shortened: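 Compounds tested at 15 concentrations on HepG2 cells stably harbouring hCAR and CYP2B6-2.2kb reporter constructs, co-treated with PK11195 (0.75 uM final), 24 h at 37 C; luminescent reporter signal quantified.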

[9] = qHTS assay to identify small molecule antagonists of the estrogen related receptor signaling pathway with the pleiotropic PPARgamma coactivator (PGC) from Tox21 10K library (AID 1224841; call rule not given here; further: actives are mostly falling curves and most rising ones were filed inactive; nearly all actives have a fitted effect of over 50% in size; further: potency means the concentration at half of the fitted maximal effect)
Procedure, shortened: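 Luminescence read-out (One-Glo luciferase reagent, 30 min at room temperature) from PGC/ERR cells exposed to DMSO-dissolved test compounds for 18 h at 37 C; cells, 2,000 per well, had been preincubated 6 h before compound transfer.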

[10] = qHTS assay to identify small molecule agonists of the estrogen related receptor signaling pathway with the pleiotropic PPARgamma coactivator (PGC) from Tox21 10K library (AID 1224842); further: nearly all actives have a fitted effect of over 15% in size
Procedure, shortened: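 Luminescence from One-Glo (30 min, room temperature) measured after PGC/ERR cells had 18 h at 37 C with pinned compound (23 nL in DMSO). Cells had been seeded at 2,000 per well and pre-incubated 6 h.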

[11] = qHTS assay to identify small molecule antagonists of the estrogen related receptor (ERR) signaling pathway - cell viability counter screen (AID 1224818); further: series mostly up to about 46 µM
Procedure, shortened: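 Fluorescence from CellTiter-Fluor, read 30 min after reagent addition at 37 C, measured viability of ERR cells exposed to compounds for 17.5 h. Cells had settled 6 h before dosing.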

[12] = qHTS assay to identify small molecule agonists of the estrogen related receptor (ERR) signaling pathway (AID 1224820)
Procedure, shortened: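 After 6 h plating (2,000 cells/well) and 18 h compound treatment at 37 C, ERR cells were lysed with One-Glo and luminescence read after 30 min at room temperature.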

[13] = system: estrogen-related receptor alpha (ERRalpha) with PGC-1alpha coactivator, human; assay: qHTS assay to identify small molecule antagonists of the estrogen related receptor signaling pathway with the pleiotropic PPARgamma coactivator (PGC) (AID 1224821; calls by dose curve;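 further: series mostly up to about 46 µM; lower luminescence signal means antagonism of PGC/ERR signalling; nearly all actives have a fitted effect of over 50% in size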)
Procedure, shortened: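 Luminescence from One-Glo luciferase reagent (30 min, room temperature) measured after 18 h compound treatment at 37 °C. Cells carry the PGC/ERR reporter and were seeded 6 h prior to dosing.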

[14] = qHTS assay to identify small molecule antagonists of the estrogen related receptor signaling pathway with the pleiotropic PPARgamma coactivator (PGC) cell viability counter screen (AID 1224822; further: series mostly up to about 46 µM)
Procedure, shortened: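 Fluorescence read-out of CellTiter-Fluor after 30 min at 37 C; PGC/ERR cells, 2,000 per well, had been exposed to DMSO-dissolved compounds for 17.5 h following a 6 h pre-incubation.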

[15] = qHTS assay to identify small molecule agonists of the estrogen related receptor signaling pathway with the pleiotropic PPARgamma coactivator (PGC) (AID 1224823)
Procedure, shortened: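 Luminescence from One-Glo reagent (30 min, room temperature) was read after 18 h compound treatment at 37 C of PGC/ERR cells plated 6 h beforehand; compounds delivered in DMSO by pin tool.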

[16] = qHTS assay to identify small molecule antagonists of the estrogen related receptor signaling pathway with the pleiotropic PPARgamma coactivator (PGC) from Tox21 10K library - cell viability counter screen (AID 1224840; active means well fitted cell-killing curve with a large enough effect in the repeat runs, not every such curve was filed as active; further: nearly all actives have a fitted effect of over 40% in size; further: potency means the concentration at half of the fitted maximal effect)
Procedure, shortened: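 Fluorescence read-out of CellTiter-Fluor viability reagent, added after cells had been exposed to compound in DMSO for 17.5 h at 37 C; 30 min development at 37 C/5% CO2. Cells: PGC/ERR line, 2,000/well.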

[17] = biological target: Thyrotropin receptor (Homo sapiens) (UniProt P16473); assay: qHTS assay to identify small molecule agonists of the thyroid stimulating hormone receptor (TSHR) signaling pathway (AID 1224843; calls by dose curve; further: nearly all actives have a fitted effect of over 45% in size; further: potency means the concentration at half of the fitted maximal effect)
Thyrotropin receptor (Homo sapiens), sequence (P16473 whole entry, looked up): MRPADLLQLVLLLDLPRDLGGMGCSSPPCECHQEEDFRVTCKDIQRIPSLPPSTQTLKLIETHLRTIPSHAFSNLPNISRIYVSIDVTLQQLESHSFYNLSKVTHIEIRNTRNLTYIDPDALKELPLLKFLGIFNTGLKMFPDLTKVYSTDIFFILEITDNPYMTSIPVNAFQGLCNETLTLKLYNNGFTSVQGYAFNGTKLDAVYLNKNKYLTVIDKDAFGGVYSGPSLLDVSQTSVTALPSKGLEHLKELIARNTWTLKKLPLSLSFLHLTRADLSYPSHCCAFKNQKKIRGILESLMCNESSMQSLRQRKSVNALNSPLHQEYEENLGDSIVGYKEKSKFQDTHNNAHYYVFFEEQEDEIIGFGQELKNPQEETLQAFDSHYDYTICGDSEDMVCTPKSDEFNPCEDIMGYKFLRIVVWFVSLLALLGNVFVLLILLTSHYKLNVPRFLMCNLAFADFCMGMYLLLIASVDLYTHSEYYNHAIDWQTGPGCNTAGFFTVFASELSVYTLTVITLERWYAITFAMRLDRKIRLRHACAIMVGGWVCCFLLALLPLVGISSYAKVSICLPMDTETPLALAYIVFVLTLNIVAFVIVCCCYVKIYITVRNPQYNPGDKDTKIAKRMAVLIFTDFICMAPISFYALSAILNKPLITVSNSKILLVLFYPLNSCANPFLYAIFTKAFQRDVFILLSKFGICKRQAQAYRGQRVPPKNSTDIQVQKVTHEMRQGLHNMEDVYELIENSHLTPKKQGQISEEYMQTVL
Procedure, shortened: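 Agonist activity read as cAMP rise via d2/cryptate HTRF competition, 1 h room-temperature detection, in HEK293 cells expressing TSHR. Fifteen-point titrations, each run in triplicate, with a 30 min room-temperature incubation beforehand.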

[18] = qHTS assay to identify small molecule agonists of the hypoxia (HIF-1) signaling pathway - cell viability counter screen (AID 1224844; calls by dose curve; further: nearly all actives have a fitted effect of over 50% in size; further: potency means the concentration at half of the fitted maximal effect)
Procedure, shortened: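 CellTiter-Glo luminescence read-out, 30 min RT, taken in the same wells as the beta-lactamase HRE reporter assay; HRE-bla ME-180 cells, 0.5% dialyzed FBS, 17 hr compound treatment at 37C, 5% CO2.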

[19] = qHTS assay to identify small molecule antagonists of the constitutive androstane receptor (CAR) signaling pathway - cell viability counter screen (AID 1224837); further: nearly all actives have a fitted effect of over 45% in size; further: potency means the concentration at half of the fitted maximal effect
Procedure, shortened: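 Read-out: CellTiter-Fluor fluorescence after 23 hr at 37 C/5% CO2. Cells: HepG2 double-stable for hCAR and CYP2B6-2.2kb. Compounds tested at 15 concentrations in the presence of CITCO, final concentration 50 nM.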

Measured: Potency

c1ccc2cc3c(cc2c1)-c1cccc2cccc-3c12
inactive: [1] | [2] | [3] | [4] | [5] | [6] | [7] | [9] | [10]
active: [8] 0.955 µM

Nc1ccc(Sc2ccc(N)cc2)cc1
active: [8] 34.4 µM
not listed: [3] | [4] | [5] | [9] | [19]
inactive: all other assays above

CC(C)(C)c1cc([N+](=O)[O-])cc(C(C)(C)C)c1O
inactive: [1] | [5] | [10] | [17]
active: [2] 15.4 µM | [4] 13.7 µM | [6] 19.3 µM | [19] 21.7 µM | [7] 27.3 µM | [8] 5.45 µM | [16] 13.7 µM | [9] 2.73 µM

CC(=O)C(Cl)(Cl)Cl
inactive: [1] | [3] | [8] | [10] | [17] | [18]
active: [2] 29.6 µM | [4] 20.9 µM | [6] 16.6 µM | [19] 20.9 µM | [7] 23.5 µM | [16] 23.5 µM | [9] 8.34 µM

CCCN(CCC)c1c([N+](=O)[O-])cc(S(N)(=O)=O)cc1[N+](=O)[O-]
active: [1] 58.1 µM | [2] 48.6 µM | [4] 46.2 µM | [6] 65.2 µM | [19] 65.2 µM | [8] 16.4 µM | [9] 65.2 µM | [17] 5.18 µM
inactive: [12] | [15] | [5] | [10]

Oc1ccc(C(=C(Cl)Cl)c2ccc(O)cc2)cc1
active: [8] 48.5 µM
inactive: [1] | [2] | [3] | [5] | [6] | [19] | [7] | [10]

Nc1ccccc1C(=O)OC/C=C/c1ccccc1
active: [3] 1.22 µM | [5] 31.8 µM | [8] 48.7 µM
inactive: [1] | [2] | [6] | [19] | [7] | [16] | [17]

Clc1ccc(C(Cl)(Cl)Cl)c(Cl)c1
active: [9] 61.6 µM
not listed: [4] | [11] | [12] | [13] | [14] | [15] | [18]
inactive: all other assays above

Oc1c(Cl)c(Cl)cc(Cl)c1Cl
active: [2] 66.7 µM | [5] 87 µM | [9] 53 µM
inactive: [1] | [3] | [7] | [8] | [17] | [18]

CCCCCCCCCCCCCCCCCCn1cc[n+](C)c1
active: [1] 48.3 µM | [2] 21.6 µM | [4] 27.1 µM | [6] 24.2 µM | [19] 17.1 µM | [7] 43 µM | [16] 30.5 µM | [9] 24.2 µM | [18] 43.4 µM
inactive: [5] | [8] | [10] | [17]

CN(C)C1CSSSC1
not listed: [5] | [9] | [11] | [12] | [13] | [14] | [15] | [17]
inactive: all other assays above

BrC(Br)C(Br)(Br)Br
active: [2] 30.8 µM | [5] 22.6 µM
inactive: [1] | [3] | [6] | [19] | [8]

CC(C)(C)c1ccc(CSc2cnn(C(C)(C)C)c(=O)c2Cl)cc1
inactive: [1] | [2] | [3] | [5] | [8] | [16]
active: [9] 0.0049 µM

COP(=S)(OC)Oc1cc(Cl)c(Br)cc1Cl
active: [8] 54.5 µM
inactive: [1] | [2] | [3] | [4] | [6] | [19] | [7] | [17] | [18]

C[C@@H]1CC[C@@]2(OC1)O[C@H]1[C@@H](O)[C@H]3[C@@H]4CC[C@H]5C[C@@H](O[C@@H]6O[C@H](CO)[C@H](O[C@@H]7O[C@H](CO)[C@@H](O)[C@H](O[C@@H]8OC[C@@H](O)[C@H](O)[C@H]8O)[C@H]7O[C@@H]7O[C@H](CO)[C@@H](O)[C@H](O[C@@H]8O[C@H](CO)[C@@H](O)[C@H](O)[C@H]8O)[C@H]7O)[C@H](O)[C@H]6O)[C@H](O)C[C@]5(C)[C@H]4CC[C@]3(C)[C@H]1[C@@H]2C
inactive: [5] | [8] | [10]
active: [1] 25.8 µM | [2] 20.5 µM | [4] 20.5 µM | [6] 23 µM | [19] 25.8 µM | [7] 29 µM | [16] 20.5 µM | [9] 40.9 µM

CCOP(=S)(OCC)OC(Cl)C(Cl)(Cl)Cl (stereo unspecified)
not listed: [5] | [8] | [10] | [11] | [12] | [13] | [14] | [15]
inactive: all other assays above

CC(C)CC(C)(c1ccc(O)cc1)c1ccc(O)cc1
48.7 µM (active) and inactive: [17]
inactive: [1] | [2] | [3] | [5] | [10]
active: [4] 48.7 µM | [7] 2.44 µM | [8] 6.87 µM and 2.17 µM | [9] 54.6 µM

ClC1=C(Cl)[C@]2(Cl)[C@@H]3[C@@H]4C[C@@H]([C@H]5O[C@@H]45)[C@@H]3[C@@]1(Cl)C2(Cl)Cl
inactive: [11] | [12] | [14] | [15] | [5] | [6] | [19]
active: [1] 61.1 µM | [2] 27.3 µM | [4] 54.5 µM | [9] 61.1 µM | [17] 1.93 µM

CC1(C)CN=C(NN=C(/C=C/c2ccc(C(F)(F)F)cc2)/C=C/c2ccc(C(F)(F)F)cc2)NC1
active: [1] 43.3 µM | [2] 9.69 µM | [4] 21.7 µM | [6] 24.3 µM | [19] 21.7 µM | [7] 19.3 µM | [16] 17.2 µM | [9] 27.3 µM | [18] 21.9 µM
inactive: [5] | [8] | [10] | [17]
